# Test results from PubChem BioAssay AID624331 (National Center for Advancing Translational Sciences (NCATS), 2012).
# Results filed as inconclusive are left out. Unmarked numbers belong to inactive results. The call rests on the fitted dose curve; in most records, active means well fitted activation curve with a large enough effect; inconclusive means small, poorly fitted or top-dose-only effect; inactive means no such curve, though single readings can be large or run the other way.
# Test: qHTS assay for re-activators of p53 using a Luc reporter: Hit Validation with no p53 Expressed; further: 0% is about no effect
# Settings: p53-null cells, luciferase reporter counter-screen; series mostly up to 46.1 µM; activity change, positive = activation: at the top concentration
# In short: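 Without p53 expression, cells (1000/well, Opti-MEM + 10% FBS) were exposed 24 h at 37 deg C to compounds in a 1:5 series from 10 mM stock (top 46.1 µM in well). Luminescent signal read 10 min after Amplite addition; actives flag unspecific activation.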
row,Compound,"activity change, positive = activation"
1,NC(=NCc1ccccc1)c1cccc([N+](=O)[O-])c1,-33.5%
2,Cc1ccc(C(=O)Nc2ncc3c(n2)CC(c2ccco2)CC3=O)cc1 (stereo not given),65.3%
3,COc1ccc(/C=N/Nc2nncc3ccccc23)cc1,31.9%
4,CCOC(=O)C(C(C)=O)C(c1ccc(OC)cc1)C(C(C)=O)C(=O)OCC (stereo not given),-8.98%
5,CNC(=S)N/N=C/c1cc(Br)cc(Br)c1O,-14.3%
6,O=C(Nc1ccc(Br)cn1)c1cccc(-c2cc3ccccc3oc2=O)c1,-13.3%
7,NC(=O)c1ccc(-n2c(CCC(=O)O)ccc2-c2cccs2)cc1,6.11%
8,C/C(=N\NC(=O)c1ccccc1)c1ccc(NC(=O)c2cccs2)cc1,-38.4%
9,CCc1nnc(NC(=O)C2Cc3ccccc3CN2S(=O)(=O)c2cccs2)s1 (stereo not given),11.4%
10,Cc1cccc(N2CCN(S(=O)(=O)c3ccc4c(c3)CCC(=O)N4)CC2C)c1 (stereo not given),-36.5%
11,COc1ccc2c(c1)CCC/C2=N\NC(=O)c1ccoc1C,-0.779%
12,CC1CCc2c(sc(NC(=O)C3=COCCO3)c2C(N)=O)C1 (stereo not given),-11.5%
13,Cc1ccc(C)n1-c1sc2c(c1C(=O)O)CCCC2,9.77%
14,Cc1ccc2cc3cc(C(=O)N4CCCCCC4)oc3nc2c1,47.8%
15,C=CCn1c(SCC(=O)Nc2ccc(-c3nc4ccc(C)cc4s3)cc2)nnc1-c1ccccc1,2.23%
16,O=C(Nc1ccc2c(c1)CCC2)c1ccccc1,24.9%
17,O=C(NCC1CCCO1)c1ccc(NC(=O)c2cccc([N+](=O)[O-])c2)cc1 (stereo not given),65.6%
18,CS(=O)(=O)c1ccc2nc(NC(=O)c3ccco3)sc2c1,9.08%
19,O=C(CCS(=O)(=O)c1ccccc1)Nc1ccc(-c2nc3ccccc3s2)cc1,15.9%
20,Cc1cccc(NC(=O)c2ccccn2)c1C,32.6%

row,Compound,"activity change, positive = activation"
1,c1ccc(-c2nnc(-c3ccccn3)nc2NC2CCCCC2)cc1,-7.46%
2,C/C(CC(C)C)=N\NC(=O)Nc1ccccc1,-0.197%
3,N#C/C(=C/c1ccccc1[N+](=O)[O-])c1nc(C2CC2)cs1,96%
4,O=C(Nc1ccc(Cl)cc1Cl)c1ccc2c(c1)OCCO2,28.2%
5,O=C(COc1ccc(Cl)cc1Cl)Nc1ccc(Cl)cn1,-2.46%
6,Oc1ccc(N=Cc2c(O)ccc3ccccc23)cc1,-33%
7,O=C(Nc1cccnc1)c1ccc([N+](=O)[O-])s1,-52.7%
8,COc1cc(CNC2CCCCCCC2)c(Br)cc1OCCO,8.85%
9,Cc1ccccc1OCC(=O)Nc1cccc2nsnc12,37.9%
10,CCOc1ccc(OCCSc2nc3ccccc3n2CC(=O)O)cc1,-31%
11,Cc1ccc(-c2noc(CN3CCC(C(N)=O)CC3)n2)cc1,58.6%
12,c1ccc(-c2ccc(-c3ccccn3)nn2)nc1,35.1%
13,OCc1cc(Br)ccc1OCc1nc2ccccc2s1,32.1%
14,Cc1cc(C(=O)Cn2nnc3ccccc3c2=O)c(C)n1Cc1cccs1,9.81%
15,Cc1ccc(-c2nc3ccccc3o2)cc1NC(=O)c1ccc2c(c1)OCO2,13.8%
16,Cc1ccc2nc(-c3ccc(NC(=O)CN4C(=O)c5ccccc5C4=O)cc3)sc2c1,44.7%
17,Brc1c(CSc2nc3ccccc3s2)nc2ncccn12,60.7%
18,Cc1ccc(NC(=O)COc2ccc3c(c2)OCO3)c(Cl)c1,14.4%
19,COC(=O)c1ccc(/C=C/c2ccc3cccc(OC(C)=O)c3n2)cc1,14.5%
20,COCCCNC(=O)Nc1ccc(Br)cc1Cl,-16.6%
